This is a sample that favours compounds with a hit; in the whole collection about 5.2% have one here.
Tau fibril FP: inhibitors of human tau fibril formation | Potency, µM (doses to about 57.7 µM), for inactives: at the top dose activity, negative = inhibition, hits mostly inhibitors | P10636 | AID 1468 | 0.39% of 280,000 active | K18 P301L tau heparin fibrillization, Alexa594 FP, 6 h; further: potency means the concentration at half of the fitted maximal effect; nearly all actives have a fitted effect of over 55% in size
Target sequence (P10636 561-689 P618L limits assumed): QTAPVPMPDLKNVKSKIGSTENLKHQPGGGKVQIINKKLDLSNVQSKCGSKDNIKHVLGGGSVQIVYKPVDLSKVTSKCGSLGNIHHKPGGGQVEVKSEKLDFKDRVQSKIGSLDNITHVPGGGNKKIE
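Human K18 P301L fragment (15 uM unlabeled plus 0.24 uM Alexa 594-labeled) in 100 mM sodium acetate pH 7 with compound, aggregation induced by 20 uM heparin for 6 hr at 37 C. ThT (30 uM) added for 1 hr, then Alexa 594 FP read.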
Coupling enz: inhibits coupling enzyme system, counter-screen for aldolase hits. coupling enzyme system counterscreen, AmpLite Red fluorescence. activity change, negative = inhibition, % at 58.2 µM, hits read low. 0.67% of 290,000 active. AID 2472; in the data active means activity change below about -30%
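First, compound is pin-transferred into glyceraldehyde-3-phosphate coupling-enzyme reagent at 57.5 uM final and held 10 min at RT. Next, substrate, coupling system and AmpLite Red are added. After 20 min RT, fluorescence (525/598 nm) is read.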
Sfp PPTase inh: blocks B. subtilis Sfp PPTase activity | Q9F4F7 | Biochemical Sfp PPTase activity, qHTS | Potency, µM, inactives show largest response in the series, negative = inhibition, usual class: inhibitors | 3.5% of 310,000 active;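 further: the enzyme is Sfp with the accession as filed and its product quenches rhodamine fluorescence; potency means the concentration at half of the fitted maximal effect; 0% = enzyme reaction without inhibitor and -100% = no enzyme wells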
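Reaction rates are the 30-min fluorescence difference (ex 525, em 598 nm) in wells containing 15 nM Sfp, 5 uM rhodamine-CoA and 12.5 uM BHQ-2-YbbR at pH 7.6 with 10 mM MgCl2.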
Tau ThT inhib: tau fibrillization inhibition (ThT binding) | AID 1460 | recombinant tau K18 P301L, heparin-induced fibrillization, ThT fluorescence | Potency, µM (series often up to 57.4 µM), inactives show at the highest dose activity, negative = inhibition, most hits filed as inhibitors | 2.1% of 270,000 active; further: potency means the concentration at half of the fitted maximal effect; nearly all actives have a fitted effect of over 55% in size
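Heparin-induced fibrillization of the P301L-mutant K18 repeat-domain fragment of human tau was followed by ThT binding in quantitative high-throughput format.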
Tau fluor cs: counter-screen for tau fibril formation inhibitors; tau K18 P301L (four-repeat tau fragment) Alexa594 fluorescence, heparin fibrillization; Potency, µM (series often up to 57.7 µM), inactives show top-dose activity change, negative = decrease; 0.93% of 280,000 active; AID 1463; further: potency means the concentration at half of the fitted maximal effect; nearly all actives have a fitted effect of over 55% in size
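Human K18 P301L tau (15 uM unlabeled plus 0.24 uM Alexa 594-labeled, final) in 100 mM sodium acetate pH 7 was mixed with compound and 20 uM heparin and incubated 6 hr at 37 C.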
* marks the source's active call; other numbers are inactive results; ? = inconclusive; nt = no result shown; [ ] = dose if it differs, or a comment. Unless noted, the call rests on the fitted dose curve; in most records, active means well fitted curve in the direction sought with a large enough effect; inconclusive means small, poorly fitted or top-dose-only effect, or another doubt; inactive means no such curve, though single readings can be large; an effect the other way counts as inactive or inconclusive. Unless noted, on the % scale 0 is the no-effect control and ±100 the full control effect.

SMILES	Tau fibril FP	Coupling enz	Sfp PPTase inh	Tau ThT inhib	Tau fluor cs
Cc1ccc2c(nc3s/c(=C/c4cccs4)c(=O)n32)c1C	?	-1.4	-19.8%	?	-13.9%
C=C1C[C@@]23C[C@]1(O)CC[C@@H]2[C@]12C=C[C@@H](O)[C@](C)(C(=O)O1)[C@H]2[C@H]3C(=O)O	nt	0.4	-2.3%	nt	nt
CCCCc1ccc(S(=O)(=O)NNC(=S)NCc2ccco2)cc1	-7.5%	9.2	3.8%	-8.9%	-12.2%
O=C1c2ccccc2C(=O)N1CCC(c1ccc(F)cc1)c1ccco1 (stereo not drawn)	6.6%	4.1	14.1µM*	-14.9%	-0.1%
Cc1ccc(NC(=O)/C=C\C(=O)NCC(=O)O)cc1	1.1%	0.3	70.8µM*	-7.3%	-1.9%
CCn1c2ccccc2c2nc3cc(S(=O)(=O)N4CCOCC4)ccc3nc21	31.6µM*	-0.2	6.31µM*	25.1µM*	-27.0%
CSc1ccc(CCNC(=O)CCc2c(C)nc3c(c(C)nn3-c3ccccc3)c2C)cc1	-10.9%	nt	nt	-0.8%	-8.2%
Clc1ccccc1-c1nnc2sc(C3COc4ccccc4O3)nn12 (stereo not drawn)	-3.2%	5.7	17.8µM*	?	-16.1%
COc1ccc(OC)c(-n2c(-c3cccc(O)c3)n[nH]c2=S)c1	-4.2%	-0.6	25.1µM*	2.1%	2.3%
COC(=O)CSC1=C(C#N)C(c2ccc(C)o2)CC(=O)N1 (stereo not drawn)	6.3%	0.3	-11.7%	-6.5%	0.8%
CN(CC(=O)Nc1ccc(F)cc1F)S(=O)(=O)c1cccc2nsnc12	-7.6%	nt	nt	-8.8%	-9.9%
NC(=O)c1cc[n+](CC2=C(C(=O)O)N3C(=O)C(NC(=O)C(c4ccccc4)S(=O)(=O)[O-])C3SC2)cc1 (stereo not drawn)	?	0.1	-54.0%	?	-16.1%
CC(=O)c1cccc(NC(=O)CN2C(=O)c3ccccc3Sc3ncccc32)c1	-10.2%	nt	nt	1.3%	-6.7%
Oc1[nH]c2ccccc2c1N=Nc1ccc(F)cc1	1.8%	-0.8	-1.1%	2µM*	-28.4%
COc1cccc(C(=O)Nc2ccc(NC(=O)C3C4C=CC(C4)C3C(=O)O)cc2)c1 (stereo not drawn)	nt	nt	-22.9%	nt	nt
CCN(CCCNC(=O)CCNC(=O)Cn1ccc2ccccc2c1=O)c1ccccc1	5.7%	0.8	10.2%	-11.4%	-9.9%
O=C(Nc1ccccc1)c1cn(-c2ccccc2)nc1-c1ccccc1	-4.1%	nt	nt	-1.4%	-10.5%
O=[N+]([O-])c1ccc(N/N=C/c2ccccc2)c(F)c1	15.4%	0.0	-26.9%	7.08µM*	?
Cc1ccc(-c2cccc(NC(=O)C3C4C=CC(C4)C3C(=O)O)c2)o1 (stereo not drawn)	8.7%	7.1	35.5µM*	-12.7%	-4.2%
CSc1ccc(CCNC(=O)CCc2c(C)nc3c4cccnc4nn3c2C)cc1	11.7%	nt	nt	-4.7%	-0.4%
COc1ccc(S(=O)(=O)N(CCc2ccccc2)CC(=O)Nc2cccc(OC)c2)cc1	-16.8%	nt	nt	-16.5%	?
O=C(CCn1cnc2onc(-c3ccc(F)cc3)c2c1=O)Nc1ccc(F)c(Cl)c1	28.2µM*	nt	nt	18.0%	?
CCOC(=O)c1c(NC(=O)c2ccccc2C)sc2c1CCCC2	?	nt	nt	31.6µM*	-24.3%
Cc1nc(NC(=S)NC(=O)c2ccco2)sc1C(=O)N(C)C	nt	-3.6	22.4µM*	nt	nt
CC(=O)c1cn(CC(=O)Nc2cccc(C)c2C)c2ccccc12	-0.6%	1.0	44.7µM*	-11.8%	-10.3%
SMILES	Tau fibril FP	Coupling enz	Sfp PPTase inh	Tau ThT inhib	Tau fluor cs
NC1=NC(S)C2N=CN=C2N1 (stereo not drawn)	nt	nt	56.2µM*	nt	nt
Cc1cc(O)ccc1N/C=C1\CCCC1=O	?	-44.4*	?	28.2µM*	-20.3%
Cn1c(NN)nc2ccccc2c1=O	-15.2%	1.8	17.8µM*	?	-26.5%
O=C(O)c1ccccc1Nc1ccc([N+](=O)[O-])cc1C(=O)O	4.0%	-0.2	16.0%	nt	-2.0%
C=CCn1c(O)c(N=O)c2ccccc21	-1.6%	-4.0	6.9%	-17.7%	-17.7%
Cc1ccc(NC(=O)/C(C#N)=C/c2ccc(-c3ccc(Cl)c(C(=O)O)c3)o2)cc1C	-2.2%	nt	nt	4.47µM*	-2.2%
CCC(c1nnnn1CC1CCCO1)N(CCN1CCOCC1)Cc1cc2cc(C)ccc2[nH]c1=O (stereo not drawn)	?	-4.8	44.7µM*	?	-12.6%
CCOc1cc(/C=C2/C(=O)ON=C2C)cc(Br)c1O	nt	-11.8	-28.4%	nt	nt
Cc1ccc2cc(/C=C(\C#N)C(N)=O)c(N3CCCCC3)nc2c1	6.8%	0.8	-3.3%	?	-10.8%
Cc1cc(C)c2c(N)c(C(=O)C(C)(C)C)sc2n1	2.4%	1.0	15.0%	3.9%	1.9%
CCc1ccc(C(C)NC(=O)c2cc(C)oc2C)cc1 (stereo not drawn)	-7.1%	-0.1	15.8µM*	?	-13.8%
CCOc1cccc2sc(NC(=O)CS(=O)(=O)c3ccc(C)cc3)nc12	?	nt	nt	5.1%	0.5%
Cc1cccc(N=Nc2cnc(N)s2)c1	4.9%	-3.3	1.6%	5.01µM*	?
FC(F)(F)c1cccc(-c2ccc(/C=N/Nc3nncc(-c4ccccc4)n3)o2)c1	7.4%	4.8	-1.3%	?	-16.6%
O=C(NNc1nc2ccccc2s1)c1ccccc1F	-7.6%	0.0	20.2%	-11.8%	-6.6%
Cc1cc(/C=C2/C(=O)NN(c3ccccc3)C2=O)c(C)n1-c1cccc(O)c1	10.5%	1.0	-18.8%	12.6µM*	?
CCC(=O)Nc1ccc(SC#N)cc1C	?	3.4	-5.4%	8.91µM*	-22.1%
O=C(CSc1ncn[nH]1)c1ccco1	0.5%	-8.5	?	?	-1.9%
N#Cc1c(Nc2ccccc2)s[nH]c1=O	15.8µM*	8.7	20µM*	nt	?
COc1cc(-c2nc(=S)[nH][nH]2)cc(OC)c1OC	-12.8%	-1.8	50.1µM*	-11.6%	-10.3%
O=C(NCc1ccccn1)c1cc(-c2ccc(-c3ccccc3)cc2)nc2ccccc12	-2.3%	-0.2	25.1µM*	5.5%	-25.7%
CC(C)c1cc(/C=C(\C#N)C(=O)NCCCc2ccccc2)cc(C(C)C)c1O	-5.9%	nt	25.4%	-13.7%	?
O=C(Nc1cc(Cl)cc(Cl)c1)c1ccc(F)c(S(=O)(=O)N2CCN(c3ccccc3F)CC2)c1	20µM*	nt	nt	4.3%	-29.8%
Cc1cc(/C=N/Nc2ccc([N+](=O)[O-])cn2)c(C)n1-c1ccc(C(=O)O)cc1	?	-7.0	56.2µM*	4.47µM*	?
CC(=O)c1cc2c(cc1NC(=O)CCC1CCCC1)OCO2	5.4%	1.4	5.9%	-0.1%	1.6%
Cc1nn(C)c2c1c(C(F)(F)F)cc(=O)n2CC(=O)NCc1ccc(OC(C)C)cc1	11.3%	nt	nt	-8.5%	-7.4%
